The list is not random: actives were taken first. Their share in the collection is about 3.6%.
mHTT-CaM PPI inh: disrupts binding of mutant huntingtin to calmodulin; AlphaScreen His-mHTT/GST-CaM binding, luminescence; 3.6% of 190,000 active; inhibition, % at 15 µM; P42858;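 also: 0% = both proteins with DMSO and 100% = one protein alone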
Pf apPOL block: Pf-apPOL DNA polymerase inhibition. Recombinant Pf-apPOL, molecular beacon fluorescence, 1.5 h. inhibition, % at 10 µM. 0.25% of 210,000 active
An asterisk follows results filed as active; i = inactive; . = no result given; + = active, no number. Rule as the data show it: active = inhibition above about 50%; inactive = the rest.

SMILES	mHTT-CaM PPI inh	Pf apPOL block
Cc1ccc(OCC(O)CNC(C)C)cc1 (centres undefined)	-9	2
CC1=NN(c2ccc(Cl)c(C(=O)O)c2)C(=O)/C1=C/c1ccc(Cl)cc1	6	3
O=C(NC1CC1)c1cccc(OCC2CCCN(C(=O)c3ccc(Cl)cc3)C2)c1 (centres undefined)	1	-4
N=C1S/C(=C\c2ccc(-c3cccc(Cl)c3)o2)C(=O)N1c1nccs1	57*	-9
C=CCn1c(SCC(=O)Nc2ccc(OC)cc2)nnc1C(c1ccccc1)c1ccccc1	17	97*
COC(=O)C12CC3CC(CC(NC(=O)c4ccc(Cn5ccnc5)cc4)(C3)C1)C2	0	-1
O=C(c1cccc(Cl)c1)N1CCC(COc2ccccc2C(=O)N2CCOCC2)CC1	-3	-25
COc1cc(OC)c(C2SCCN2S(=O)(=O)c2ccc(Br)cc2)cc1OC (centres undefined)	51*	1
O=C1/C(=C/c2ccc(F)cc2F)Sc2ccccc21	11	-5
CCOc1cc(/C=C2\NC(=O)NC2=O)cc(Br)c1OCc1ccc(C(=O)O)cc1	9	-1
O=C(NCc1ccco1)c1c(O)c2cccc3c2n(c1=O)CC3	3	1
CCOC(=O)c1ccc(Oc2c(C(F)(F)F)oc3c(CN4CCCC4)c(O)ccc3c2=O)cc1	11	-1
Cc1sc2cc(C(=O)N3CCCC3)[nH]c2c1CN1CCCC1	-15	2
COc1cccc(CNC(=O)c2cn3cc(C)ccc3n2)c1	-3	-3
O=C(Cc1ccccc1F)N1CCc2[nH]cnc2C1c1ccccc1 (centres undefined)	7	-5
O=C1C(=O)N(Cc2ccc(Cl)cc2)c2ccc(S(=O)(=O)N3CCOCC3)cc21	92*	31
CC(C)N1Cc2cc(C(=O)NC3CCCCCC3)sc2C1	11	1
COC1(OC)C2(Cl)C(Cl)=C(Cl)C1(Cl)C1C(O)C=CC(O)C12 (centres undefined)	.	-4
Cc1ccc(C(=O)Nc2cc(Cl)ccc2Cl)c(Cl)c1	-13	-14
COC(=O)c1ccc(-c2csc(NC(=O)c3cc(C)no3)n2)cc1	-6	-1
CCN1C(=O)/C(=C\c2nc3ccccc3c(=O)n2-c2ccccc2[N+](=O)[O-])c2ccccc21	56*	-2
COc1ccc(C=C2c3cc([N+](=O)[O-])cc([N+](=O)[O-])c3-c3c2cc([N+](=O)[O-])cc3[N+](=O)[O-])cc1	100*	1
CC1Oc2ccccc2C=C1C=C1SC(=S)N(CCC(=O)O)C1=O (centres undefined)	53*	-7
Cc1cccc(C2=NN(c3ccc(Br)cc3)[C@@H](C(=O)N3CCOC3=O)[C@@H]2c2ccccc2)c1	-78	0
O=C(/C=C/c1ccccc1)Nc1ccc(NC(=O)c2ccco2)cc1	10	4
SMILES	mHTT-CaM PPI inh	Pf apPOL block
COc1ccc(C2/C=C\CN(Cc3ccco3)[C@@H](C)C(=O)N2Cc2ccc(F)cc2)cc1 (some centres undefined)	93*	-6
COCCc1nc(C2CCN(Cc3ccc(C)s3)CC2)n[nH]1	9	-5
Cc1nc2c(C(=O)NC3CC3)cnn2c(C)c1Cc1ccc(F)cc1	64*	-5
Cc1ccc(-c2c3c(nc4sc(C(N)=O)c(N)c24)CCCC3)o1	36	-5
Cc1ccc(S(=O)(=O)NCCSCc2ccco2)cc1[N+](=O)[O-]	12	-3
COc1cccc(C(=O)Nc2ccc3oc(-c4ccccc4C)nc3c2)c1	-4	8
Cc1ccc(NC(=O)c2cc(S(=O)(=O)NCCc3ccccc3)ccc2F)cc1F	6	1
COCC(C)NC(=O)c1ccc([N+](=O)[O-])cc1Cl (centres undefined)	1	109*
O=C(O)C1Nc2c(Cl)cc(Cl)c(Cl)c2C2C=CCC12 (centres undefined)	96*	.
Cc1ccc(C)n1-c1ccc(Cc2ccncc2)cc1	65*	-4
COc1ccc(NC(=O)CN2C(=O)C(c3ccccc3)=NC23CCC(C)CC3)cc1OC (centres undefined)	8	-8
Cc1ccc(-n2c(=O)c3sccc3n(CC(N)=O)c2=O)cc1	1	3
CC(C)n1cnc2ccc(-c3noc(-c4cccs4)n3)cc21	23	-6
O=C(Nc1ccc2c(c1)CCC2)C1CCN(c2nnc3ccccn23)CC1	3	-10
COc1ccccc1Nc1c([N+](=O)[O-])c(=O)oc2ccccc12	10	2
COc1cccc(C(=O)N2CCN=C2SCc2cccc(F)c2)c1OC	-20	59*
NC(=O)Cc1nc2ccccc2[nH]1	-5	97*
COc1cc(C)c(CN2CCc3c([nH]c4ccccc34)C2)cc1C	100*	-7
CCc1ccc(C2CC(c3ccc(OC)c(OC)c3)=NN2C(=O)CCC(=O)O)cc1 (centres undefined)	24	-5
CN(C)C(=O)c1cc2c(s1)CCC(C(=O)NCc1ccccc1)C2 (centres undefined)	0	-3
COC(=O)c1ccc(Oc2coc3cc(OC(=O)c4ccc5c(c4)OCO5)ccc3c2=O)cc1	-3	-3
COc1cc(OC)cc(C(=O)N2CCC(c3noc(-c4ccccc4OC)n3)CC2)c1	8	-2
COc1ccc(C2CC(=O)Oc3c(C(CCN4CCCCC4)c4ccc(N(C)C)cc4)c(OC)cc(OC)c32)cc1 (centres undefined)	101*	1
c1ccc2c3c([nH]c2c1)CCCC3	37	.
ON=Cc1cc2c(cc1Br)OCO2	.	-3
SMILES	mHTT-CaM PPI inh	Pf apPOL block
O=C(Nc1nccs1)c1cc2ccccc2oc1=Nc1ccc(Br)cc1	1	-1
O=[N+]([O-])c1cc(Cl)ccc1NCCNS(=O)(=O)c1ccccc1	41	-1
COc1ccccc1CN1CCC(C(=O)NCCc2ccccc2)CC1	-8	-4
O=C(CN1CCOCC1)N1N=C(c2ccccc2Cl)CC1c1ccccc1Cl (centres undefined)	100*	-3
Cc1ccc(C)c(N2CCN(C(=O)c3ccc4c(c3)nc3n4CCCC3)CC2)c1	84*	-5
O=C(c1cc(-c2ccccc2)nc2ccccc12)N1CCCC1	8	8
Cc1ccc(NC(=O)C2CC(=O)N(CCc3c[nH]c4ccc(F)cc34)C2)c(C)c1 (centres undefined)	8	-2
O=C(c1ccco1)N1CCCC2(CC(c3ccc(Cl)cc3)=CO2)C1 (centres undefined)	-15	-6
C=CCNC(=O)c1c[nH]c2ccc(S(=O)(=O)N(C)c3ccc(Br)cc3)cc2c1=O	55*	-6
CC(C)c1ccc(N=Cc2c[nH]c3ccccc23)cc1	2	-1
COc1ccc(C2/C=C\CN(S(=O)(=O)c3ccc4ccccc4c3)CC(=O)N2Cc2ccc(F)cc2)cc1 (centres undefined)	17	-6
COc1ccc(C2/C=C\CN(C(=O)C3CCCCC3)[C@@H](C)C(=O)N2Cc2ccc(F)cc2)cc1 (some centres undefined)	33	-3
Cn1nc(-c2nc(-c3ccccc3)no2)c2c1CCN(S(=O)(=O)c1cccc(C#N)c1)C2	-7	-4
CCOC(=O)C(C)Oc1ccc2c(c1)OC(=Cc1ccc(C)o1)C2=O (centres undefined)	10	-1

Screening results: PubChem BioAssay, University of Kansas High Throughput Screening Laboratory
